Screening data deposited in PubChem BioAssay by National Center for Advancing Translational Sciences (NCATS).
TDP1 block: TDP1 (human) enzyme inhibition. 0.28% of 350,000 active. Potency, µM (doses to about 130 µM), without a hit: at the highest dose activity change, negative = inhibition, most hits filed as inhibitors. Q9NUW8. recombinant TDP1, AlphaScreen DNA substrate cleavage; further: potency means the concentration at half of the fitted maximal effect; nearly all actives have a fitted effect of over 40% in size
Target sequence (Q9NUW8 whole entry, looked up): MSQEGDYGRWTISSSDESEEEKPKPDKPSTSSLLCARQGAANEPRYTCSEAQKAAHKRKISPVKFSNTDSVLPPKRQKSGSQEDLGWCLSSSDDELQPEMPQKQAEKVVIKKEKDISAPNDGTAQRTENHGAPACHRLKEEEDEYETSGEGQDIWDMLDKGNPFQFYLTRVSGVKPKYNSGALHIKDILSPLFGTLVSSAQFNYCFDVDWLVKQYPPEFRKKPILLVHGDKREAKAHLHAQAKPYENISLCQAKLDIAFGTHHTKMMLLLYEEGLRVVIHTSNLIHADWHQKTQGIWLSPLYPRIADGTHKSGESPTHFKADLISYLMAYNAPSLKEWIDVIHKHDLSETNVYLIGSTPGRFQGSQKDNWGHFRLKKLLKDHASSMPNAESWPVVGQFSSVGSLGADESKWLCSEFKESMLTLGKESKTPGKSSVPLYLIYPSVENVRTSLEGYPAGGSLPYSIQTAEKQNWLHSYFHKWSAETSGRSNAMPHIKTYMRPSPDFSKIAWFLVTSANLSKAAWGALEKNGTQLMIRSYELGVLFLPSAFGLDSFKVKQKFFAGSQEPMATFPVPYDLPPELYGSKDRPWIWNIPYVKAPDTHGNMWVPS
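AlphaScreen read-out: signal falls as enzyme removes the 3' tyrosine-FITC from a 5'-biotinylated DNA oligo (15 nM, 5 min, RT). Enzyme was E. coli-made recombinant Tdp1 at 1 nM, exposed to compound for 15 min beforehand; beads 10 ug/ml, 10 min.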
ELG1 DNA repair: blocks ELG1-dependent DNA repair in HEK293T cells | AID 504467 | Potency, µM (titrated, usually from 46.1 µM), without a hit: at the highest dose activity change, negative = inhibition, usual class: inhibitors | 2.3% of 330,000 active | HEK293T ELG1-luciferase reporter, luminescence, 16 h; DNA damage induced by 5-fluorouridine; further: potency means the concentration at half of the fitted maximal effect; nearly all actives have a fitted effect of over 55% in size
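HEK293T cells expressing luciferase-tagged ELG1 (2,000/well) received 5-Fluorouridine plus compound or DMSO for 16 hr at 37 °C. Luciferase was read by ONE-Glo luminescence after 30 min at room temperature.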
IL1B secr inh: inhibitors of inflammasome signaling (IL-1 beta secretion); THP-1 LPS/ATP IL-1B secretion, AlphaLISA, 16 h; hits give low values; 4.7% of 360,000 active; activity change, % at 57.5 µM; AID 743279; in the data active means activity change below about -50%; inconclusive means mostly about -30% to -49%
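Secreted IL-1B measured by AlphaLISA bead assay after 16 h compound exposure of THP-1 cells; compounds (final up to 57.5 uM) added 1 h before LPS (250 ng/mL) and ATP (1.25 mM) stimulation; lower signal means less secretion.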
DT40 TDP1 CPT: growth inhibition of DT40 Tdp1-/-;hTDP1 cells with camptothecin (screen for TDP1 inhibitors) | chicken DT40 Tdp1-/-;hTDP1 cells + 20 nM CPT, ATP luminescence, 48 h | Potency, µM (titrated, usually from 46.2 µM), for the others: top-dose activity change, negative = growth inhibition, usual class: inhibitors | 12% of 420,000 active | AID 686979; further: potency means the concentration at half of the fitted maximal effect; nearly all actives have a fitted effect of over 55% in size
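Cell growth measured by CellTiter-Glo luminescence after a minimum 48 h, 37 C compound exposure with 20 nM CPT in Tdp1-knockout DT40 cells stably expressing hTDP1, seeded 400/well; qHTS titration format.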
DT40 TDP1 no CPT: qHTS for Inhibitors of human tyrosyl-DNA phosphodiesterase 1 (TDP1): qHTS in cells in absence of CPT; DT40 Tdp1-/- hTDP1 cells, no CPT, ATP luminescence, 48 h; 15% of 420,000 active; AID 686978, 2013; Potency, µM (series often up to 46.2 µM), without a hit: at the top dose activity change, negative = growth inhibition, hits mostly inhibitors; further: potency means the concentration at half of the fitted maximal effect; nearly all actives have a fitted effect of over 55% in size
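DT40 Tdp1-/-;hTDP1 cells, no CPT (DMSO vehicle only), 400 cells/well; compounds pin-transferred; ≥48 hr, 37 °C; CellTiter-Glo 30 min RT dark, luminescence read.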
Giardia kill: kills Giardia lamblia; Giardia lamblia trophozoite viability; activity change, % at 7.66 µM, hits read low; 0.15% of 340,000 active; in the data active means activity change below about -80%; inconclusive means between about -30% and that limit;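 further: parasites exposed to compound for two days anaerobically before the ATP read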
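Killing of trophozoites was scored by loss of ATP luminescence after a 48 hrs anaerobic exposure to compounds at 37 deg C, using 100 cells per well.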
Starred values were filed as active, the others as inactive; [ ] = another dose, or the depositor's remark. Most compounds without a hit are left out; they make up all but 19% or so of the library. Unless noted, the call rests on the fitted dose curve; in most records, active means well fitted curve in the direction sought with a large enough effect; inconclusive means small, poorly fitted or top-dose-only effect, or another doubt; inactive means no such curve, though single readings can be large; an effect the other way counts as inactive or inconclusive. On the % scale 0 is the no-effect control and ±100 the full control effect.

Screening CCc1noc(C)c1C(=O)OCC(=O)N(C)c1c(N)n(Cc2ccccc2)c(=O)[nH]c1=O returned ELG1 DNA repair -3.4%, IL1B secr inh 8.2, DT40 TDP1 CPT -4.9%, DT40 TDP1 no CPT 3.7% and Giardia kill 8.7.
`CCCC(=O)Nc1c2c(nc3ccccc13)N(c1ccccc1)CC2` gave TDP1 block 5.4%, ELG1 DNA repair -18.0%, IL1B secr inh 0.0, DT40 TDP1 CPT inconclusive, DT40 TDP1 no CPT inconclusive and Giardia kill -0.9.
`COc1ccc2c(CNCc3cccs3)c(C(=O)O)n(Cc3ccc(F)cc3Cl)c2c1` gave TDP1 block 5.1%, DT40 TDP1 CPT 7.31µM* and DT40 TDP1 no CPT 1.46µM*.
O=C(NNc1nccc(C(F)(F)F)n1)Nc1cccc(Cl)c1 was read as ELG1 DNA repair -11.6%, IL1B secr inh -12.8, DT40 TDP1 CPT 3.4%, DT40 TDP1 no CPT 1.7% and Giardia kill -2.3.
`COc1ccc(OCCCC(=O)Nc2cc(S(=O)(=O)N3CCCCC3)ccc2C)cc1` gave TDP1 block -0.1%[56.1 µM], ELG1 DNA repair inconclusive, IL1B secr inh -7.1, DT40 TDP1 CPT 20.6µM*, DT40 TDP1 no CPT inconclusive and Giardia kill -4.0.
`N#C/C(=C/c1ccc(N2CCCCCC2)o1)c1ccc(Cl)cc1` gave TDP1 block 11.1%, ELG1 DNA repair inconclusive, IL1B secr inh -101.5*, DT40 TDP1 CPT 14.6µM*, DT40 TDP1 no CPT 18.4µM* and Giardia kill 12.0.
Screening Clc1ccc(Cn2ccc(C3CC3)n2)cc1 returned TDP1 block -4.6%, ELG1 DNA repair 4.1%, IL1B secr inh 6.0, DT40 TDP1 CPT 1.6%, DT40 TDP1 no CPT 13.3% and Giardia kill 2.5.
`CCOc1ccc(C(=O)CCC(=O)N(CC)CC(=O)Nc2c(F)cccc2F)cc1` gave TDP1 block 4.2%, ELG1 DNA repair 13.3%, IL1B secr inh 13.3, DT40 TDP1 CPT -11.2%, DT40 TDP1 no CPT -7.5% and Giardia kill 13.1.
CN(C)CC1(C)Cc2ccsc2C1O (stereo not given) was read as IL1B secr inh 7.6, DT40 TDP1 CPT 1.5%, DT40 TDP1 no CPT 5.4% and Giardia kill -10.9.
Screening COc1ccc(CN2[C@@H](CC(C)=O)c3ccc(/C=C/C(C)=O)cc3S2(=O)=O)cc1 returned IL1B secr inh -102.4*, DT40 TDP1 CPT 7.31µM*, DT40 TDP1 no CPT 9.2µM* and Giardia kill 7.7.
Screening CC1CCN(S(=O)(=O)c2ccc3c(c2)oc(=O)n3CC(=O)NCc2ccc(F)cc2)CC1 returned TDP1 block 11.5%, DT40 TDP1 CPT 11.6µM* and DT40 TDP1 no CPT 8.2µM*.
CC(C)(C)N=C1NN=C(c2ccc(S(=O)(=O)N3CCCCC3)cc2)CS1 was read as TDP1 block -11.4%, ELG1 DNA repair inconclusive, IL1B secr inh -29.8, DT40 TDP1 CPT 16.4µM*, DT40 TDP1 no CPT inconclusive and Giardia kill 7.2.
For CC(=O)N1CCc2c(sc3c2c(=O)n(CCc2ccccc2)c(=O)n3CC(=O)Nc2ccc(C)c(F)c2)C1 the results were TDP1 block 2.0%, DT40 TDP1 CPT 23.1µM* and DT40 TDP1 no CPT inconclusive.
Screening Cc1ccc(S(=O)(=O)NNC(=O)c2ccoc2C)cc1 returned TDP1 block 1.2%, ELG1 DNA repair -8.4%, IL1B secr inh 15.8, DT40 TDP1 CPT -2.4%, DT40 TDP1 no CPT 4.0% and Giardia kill -8.6.
Screening COc1cc(NC(=O)CSc2nc3ccccc3nc2Cc2ccc(Cl)cc2)cc(OC)c1 returned TDP1 block 2.7%, DT40 TDP1 CPT -7.2% and DT40 TDP1 no CPT -16.2%.
Screening O=C(CCC1CCCN(C(=O)c2ccc3cc[nH]c3c2)C1)NCc1ccc(F)c(F)c1 (stereo not given) returned TDP1 block 7.7%, ELG1 DNA repair -4.7%, IL1B secr inh -29.6, DT40 TDP1 CPT inconclusive, DT40 TDP1 no CPT -15.8% and Giardia kill -19.3.
